Laboratory results reported in PubChem BioAssay (NCATS).
Several values for one entry are separate records, joined by “and”; a condition that tells them apart may be missing. Equal values may be shown once. Results filed as inconclusive are left out. Where a call stands in place of a potency, no number is given. Activity calls are given as the source filed them. The call rests on the fitted dose curve; in most records, active means well fitted inhibition curve with a large enough effect; inconclusive means small, poorly fitted or top-dose-only effect; inactive means no such curve, though single readings can be large or run the other way.
Potency means the concentration at half of the fitted maximal effect.

Each compound was assayed against Cytochrome P450 2D6 (Homo sapiens) (UniProt P10635) (assay: qHTS Assay for Inhibitors and Substrates of Cytochrome P450 2D6 (AID 891; further: nearly all actives have a fitted effect of over 60% in size)). Conditions: recombinant CYP2D6, luciferin-ME EGE luminescence; series mostly up to 11.4 µM.
Sequence of Cytochrome P450 2D6 (Homo sapiens) (P10635 whole entry, looked up): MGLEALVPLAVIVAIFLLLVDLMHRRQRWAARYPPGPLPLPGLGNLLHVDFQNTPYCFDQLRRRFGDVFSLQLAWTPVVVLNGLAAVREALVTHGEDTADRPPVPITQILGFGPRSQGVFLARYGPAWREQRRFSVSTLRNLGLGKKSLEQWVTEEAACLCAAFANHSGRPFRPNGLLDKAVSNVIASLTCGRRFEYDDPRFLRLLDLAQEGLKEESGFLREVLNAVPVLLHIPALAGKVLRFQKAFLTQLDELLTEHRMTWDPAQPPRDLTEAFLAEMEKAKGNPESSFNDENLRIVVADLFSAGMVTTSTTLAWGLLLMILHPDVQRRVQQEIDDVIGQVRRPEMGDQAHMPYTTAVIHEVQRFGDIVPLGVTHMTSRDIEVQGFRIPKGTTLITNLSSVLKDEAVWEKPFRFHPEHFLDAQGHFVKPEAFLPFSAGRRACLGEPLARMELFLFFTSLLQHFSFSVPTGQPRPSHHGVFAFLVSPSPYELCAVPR
Procedure: NIH Molecular Libraries Screening Centers Network [MLSCN]
NIH Chemical Genomics Center [NCGC]
The P450 gene superfamily is involved in the metabolism and clearance of xenobiotics. This assay used human CYP2D6 to measure the demethylation of ethylene glycol ester of luciferin 6' methyl ether (Luciferin-ME EGE; […]) to luciferin. The luciferin is then measured by luminescence after the addition of a luciferase detection reagent. Luciferin-ME EGE concentration in the assay was equal to its Km for CYP2D6. Inhibitors and some substrates limit the production of luciferin, and decrease measured luminescence.
NCGC Assay Protocol Summary:
Two uL of enzyme and substrate mix (final concentrations: 5nM CYP2D6, 30uM Luciferin-ME EGE, 100mM KPO4) were dispensed into a white, solid bottom 1536-well microtiter plate. 23nL of compound was transferred by a pin tool. The plate was incubated at room temperature for 10 min. Two uL of an NADPH regeneration solution (Promega supplied reagent) was dispensed and the reaction was allowed to continue for 60 min at room temperature. Then the reaction was stopped by reconstituted luciferin detection buffer. After another 20 min of incubation the plate was read on the ViewLux (Perkin Elmer) at 60 sec exposure and 2x2 binning. This protocol was carried out with Promega-Glo reagents and further information can be found at http://www.promega.com/tbs/tb325/tb325.pdf. Data were normalized to the to AC100 inhibition (1.43 uM quinidine).
Keywords: P450, CYP2D6, Luciferase, MLSMR, MLSCN, NIH Roadmap, qHTS, NCGC
In the case of `C=CCOC(=O)/C=C/NC(=O)/C=C/C=C/CCCCCCCC(C)O` (stereo not given), the Potency is reported as “inactive”. For `C/C=C/OC(=O)NC(c1ccccc1)[C@@]1(C(=O)OCC)CCCC1=O` (stereo not given in full), the Potency was “inactive”. With `CC1CCC2C(=O)N3C(CCC(C)[C@@H]3c3cccc(N4CCOCC4)c3)C(=O)N2C1c1cccc(N2CCOCC2)c1` (stereo not given in full) the Potency was “inactive”. With `COc1ccc(O[C@H]2C=C[C@@H](c3ccccc3)O[C@H]2COC(=O)CC/C(C)=N/O[C@@H]2O[C@H](COC(C)=O)[C@H](OC(C)=O)[C@H](OC(C)=O)[C@H]2OC(C)=O)cc1` the Potency was 3.16 µM (active). `CC(=O)c1ccc(OC2C(O)COC2/C=C/c2ccc(Cl)cc2)cc1` (stereo not given) was tested, and the Potency was “inactive”. With `CCOC(c1cc(OC)cc([N+](=O)[O-])c1OC)C(C)C(OC)[C@@H](C)/C=C/CC(=O)OC` (stereo not given in full) the Potency was “inactive”. With `CC(=O)OC[C@@H]1O[C@H](C/C=N\O[C@@H](C)CN2CCCc3nc(C)c(C)cc32)C=C[C@@H]1OC(C)=O` the Potency was 3.16 µM (active). For `O=C(/C=C\c1ccc2c(c1)OCO2)c1ccc(F)cc1`, the Potency was 2 µM (active). In the case of `CO/N=C(/C)CCC(=O)OC[C@@H]1O[C@H](C#Cc2ccccc2)C=C[C@@H]1Oc1ccc(C)cc1`, the Potency is reported as “inactive”. In the case of `CC(C)=CCC/C(C)=C/CO/N=C1/C[C@@H](O)[C@@H](O)[C@@H]2[C@@H]3C(=O)N(C[C@@H]4CCCO4)C(=O)[C@H]3CC[C@@H]12`, the Potency is reported as “inactive”. For `COc1ccc(O[C@H]2C=C[C@@H](c3ccccc3)O[C@H]2COC(=O)CC/C(C)=N\O[C@@H](C)CN2CCCc3nc(C)c(C)cc32)cc1`, the Potency was 3.16 µM (active). In the case of `OCC1OC(C#Cc2ccccc2)C=CC1O` (stereo not given), the Potency is reported as “inactive”. With `CC(=O)c1ccc(C2C=CC(Oc3ccc(-c4ccccc4)cc3)C(CO)O2)cc1` (stereo not given) the Potency was “inactive”. With `CCN1C(=O)[C@H]2[C@H]3[C@H](O)[C@H](O)C/C(=N/O[C@@H]4O[C@H](COC(C)=O)[C@@H](OC(C)=O)[C@H](OC(C)=O)[C@H]4OC(C)=O)[C@@H]3CC[C@@H]2C1=O` the Potency was 3.98 µM (active). In the case of `C[C@@H](c1ccccc1)N1C(=O)[C@H]2[C@H]3[C@H](O)[C@H](O)C/C(=N/OCc4ccccc4)[C@@H]3CC[C@@H]2C1=O`, the Potency is reported as “inactive”. For `CCN1C(=O)[C@H]2[C@H]3[C@H](O)[C@H](O)C/C(=N/OC[C@@H](C)[C@H](OCc4ccccc4)C(C)C)[C@@H]3CC[C@@H]2C1=O`, the Potency was “inactive”. `COC(=O)C(C(=O)OC)C1O[C@@]23COCCC2(C)C3c2ccccc21` (stereo not given in full) was tested, and the Potency was “inactive”. With `CCCCCCC#CC1C=CC(OC(=O)OCC)C(COC(=O)OCC)O1` (stereo not given) the Potency was “inactive”. For `CCN1C(C)=C(C(=O)OC)C(c2ccccc2)N2C(=O)[C@@]3(C(=O)OC)O[C@@]12C1C(=O)N(C)C(=O)C13` (stereo not given in full), the Potency was “inactive”. `CC1CCC2C(=O)OC(CN=[N+]=[N-])CN2C1c1ccc(Br)cc1` (stereo not given) was tested, and the Potency was “inactive”. For `COC(=O)NC(c1cccc(F)c1)[C@@]1(C(=O)OC)CCCC1=O` (stereo not given in full), the Potency was “inactive”. With `COC(=O)NC(CC(C)=O)c1ccc(Cl)cc1` (stereo not given) the Potency was “inactive”. For `COC(=O)NC(c1cccc(C)c1)[C@@]1(C(=O)OC)CCCC1=O` (stereo not given in full), the Potency was “inactive”. With `COC(=O)C1=C(C)N(Cc2ccccc2)[C@]23O[C@](C(=O)OC)(C(=O)N2C1c1ccccc1)C1C(=O)N(c2ccccc2)C(=O)C13` (stereo not given in full) the Potency was “inactive”. For `CC(=O)OCC1OC(C#CCCCc2ccccc2)C=CC1OC(C)=O` (stereo not given), the Potency was 3.98 µM (active) and 3.16 µM (active). For `COc1cccc([C@@H]2Oc3ccc(OC)cc3/C(=N/O[C@@H](C)CN3CCCc4nc(C)c(C)cc43)[C@@H]2O)c1`, the Potency was 3.98 µM (active). In the case of `C=CCOC(=O)C(C(C)=O)C(NC(=O)OC)c1ccco1` (stereo not given), the Potency is reported as “inactive”. In the case of `O=C(O)C1Cc2c([nH]c3ccccc23)C(c2ccccc2)N1` (stereo not given), the Potency is reported as 3.98 µM (active). For `CCOC(=O)OCC1OC(c2cc(C)cc(C)c2)C=CC1OC(=O)OCC` (stereo not given), the Potency was “inactive”. `C=CCC1C=CC(OC(=O)OCC)C(COC(=O)OCC)O1` (stereo not given) was tested, and the Potency was “inactive”. For `CCOC(=O)OCC1OC(c2ccc(C(C)=O)cc2)C=CC1Oc1ccc(-c2ccccc2)cc1` (stereo not given), the Potency was “inactive”. For `CC(=O)OC[C@H]1O[C@@H](ON=C(C)C)[C@H](OC(C)=O)[C@@H](OC(C)=O)[C@H]1OC(C)=O`, the Potency was 3.16 µM (active). For `CCCCCCCC#Cc1ccccc1/C=N/S(=O)c1ccc(C)cc1` (stereo not given), the Potency was “inactive”. `CC(=O)OCC1OC(c2cc(C)cc(C)c2)C=CC1OC(C)=O` (stereo not given) was tested, and the Potency was “inactive”. `CC(C)c1ccc2c(c1)CC[C@@H]1[C@@](C)(CN)CCC[C@@]21C` was tested, and the Potency was 1 µM (active). With `CC(=O)OC[C@@H]1O[C@@H](O/N=C2/C[C@@H](O)[C@@H](O)[C@@H]3[C@@H]4C(=O)N(C5CCCCC5)C(=O)[C@H]4CC[C@H]23)[C@H](OC(C)=O)[C@H](OC(C)=O)[C@@H]1OC(C)=O` the Potency was 3.98 µM (active). For `CO/N=C(\C)CCN1CCCc2nc(C)c(C)cc21`, the Potency was 3.98 µM (active). In the case of `COC(c1ccccc1Br)C(C)/C=C/CCO` (stereo not given), the Potency is reported as “inactive”. With `COc1ccc(OC)c(C2OCCC=CC2C)c1` (stereo not given) the Potency was “inactive”. `COC(=O)NC(/C(C(=O)OC)=C(\C)NCc1ccccc1)c1ccc2ccccc2c1` (stereo not given) was tested, and the Potency was 2 µM (active).
